The values below come from the antibiotic and cytotoxicity screens of Wong et al. (2023).

Out of some 39,000 compounds screened, about 3,300 (8.5%) were called active. The list comes from a sample in which actives are over-represented; it also holds similar structures and randomly drawn compounds.

The assay deals with HepG2. Description: cytotoxicity call (relative viability < 0.9). Particulars: 10 µM.
On to `Cc1noc(C)c1S(=O)(=O)Nc1ccc2c(c1)CC(=O)N([C@H](C)CO)C[C@H](C)[C@H](CN(C)S(=O)(=O)c1cn(C)cn1)O2`, for which the cytotoxicity call was “inactive”.

`C[C@H]1CN([C@@H](C)CO)C(=O)Cc2cc(NC(=O)C3CC3)ccc2O[C@@H]1CN(C)Cc1ccc2c(c1)OCO2`: the cytotoxicity call was “inactive”.

In the case of `C=C/C=C/[C@@H]1C(=C)CN2[C@H]1[C@H](Cc1ccccc1)OC(=O)[C@@H]2Cc1ccc(-n2cc(COc3ccccc3/C=C(C)/C=C/C(=O)NO)nn2)cc1`, the cytotoxicity call is “inactive”.

`CNC(=O)c1c(O)c2ccccc2[nH]c1=O`: the cytotoxicity call is “inactive”.

Take `C[C@@H]1CN([C@H](C)CO)C(=O)c2ccccc2-c2ccccc2CO[C@@H]1CN(C)S(=O)(=O)c1ccc(C(F)(F)F)cc1`: the cytotoxicity call was “inactive”.

Turning to `C[C@H](CO)N1C[C@H](C)[C@H](CN(C)C(=O)N[C@H](C)c2ccccc2)OCc2ccccc2-c2c(n(C)c3ccccc23)C1=O`, the cytotoxicity call is “inactive”.

As for `CO[C@@H]1CN(C)C(=O)c2cc(NC(=O)C3CCOCC3)ccc2OC[C@@H](C)N(C(=O)C2CCOCC2)C[C@H]1C`, the cytotoxicity call is “inactive”.

On to `Cc1noc(C)c1S(=O)(=O)Nc1ccc2c(c1)C(=O)N([C@H](C)CO)C[C@@H](C)[C@@H](CN(C)Cc1ccccc1)O2`, for which the cytotoxicity call was “inactive”.

With `CC1(C)C=Cc2c(c3c(c4c(=O)c(-c5ccc(O)c(O)c5)coc24)OC(C)(C)CC3)O1`, the cytotoxicity call was “active”.

Take `C[C@H]1CN([C@@H](C)CO)C(=O)c2cc(NC(=O)Nc3ccc4c(c3)OCO4)ccc2O[C@@H]1CN(C)C(=O)Nc1ccc(C(F)(F)F)cc1`: the cytotoxicity call was “inactive”.

With `O=c1cc[nH]c(C(F)(F)F)n1`, the cytotoxicity call is “inactive”.

Take `Cc1ccc(S(=O)(=O)Nc2ccc3c(c2)C(=O)N([C@@H](C)CO)C[C@@H](C)[C@@H](CN(C)C(=O)CCC(F)(F)F)OCCCC[C@@H](C)O3)cc1`: the cytotoxicity call is “inactive”.

For the compound `COc1cccc2c1C(=O)c1c(O)c3c(c(O)c1C2=O)C[C@@](O)(C(=O)CO)C[C@@H]3O[C@H]1C[C@H](N)[C@@H](O)[C@H](C)O1`, the cytotoxicity call is “active”.

On to `COc1ccc(NC(=O)N(C)C[C@@H]2Oc3ccc(NC(=O)CCN4CCOCC4)cc3C(=O)N([C@@H](C)CO)C[C@@H]2C)cc1`, for which the cytotoxicity call is “inactive”.

Take `Cc1cc(C(=O)O)c(=O)[nH]c1C`: the cytotoxicity call was “inactive”.

For `C[C@@H]1CN([C@H](C)CO)C(=O)c2cc(NC(=O)Nc3ccc4c(c3)OCO4)ccc2O[C@@H]1CN(C)Cc1ccc(-c2ccccc2)cc1`, the cytotoxicity call is “active”.

`Cc1noc(C)c1S(=O)(=O)N(C)C[C@@H]1Oc2ccc(NC(=O)Cc3cn(C)c4ccccc34)cc2CC(=O)N([C@@H](C)CO)C[C@@H]1C`: the cytotoxicity call is “inactive”.

Regarding `C[C@H](O)C#Cc1cnc2c(c1)C(=O)N([C@H](C)CO)C[C@H](C)[C@H](CN(C)C(=O)Nc1ccc(C(F)(F)F)cc1)O2`, the cytotoxicity call is “inactive”.

As for `O=C(NC1CCN(CCCCC2(C(=O)NCC(F)(F)F)c3ccccc3-c3ccccc32)CC1)c1ccccc1-c1ccc(C(F)(F)F)cc1`, the cytotoxicity call was “active”.

`C[C@@H]1CN([C@@H](C)CO)C(=O)c2cc(NS(=O)(=O)c3ccc(F)cc3)ccc2O[C@@H](C)CCCCO[C@H]1CN(C)C(=O)Nc1cccc2ccccc12`: the cytotoxicity call was “inactive”.

Consider `COc1ccc(NC(=O)Nc2ccc3c(c2)C(=O)N([C@@H](C)CO)C[C@H](C)[C@@H](CN(C)C(=O)C2CCCCC2)OCCCC[C@@H](C)O3)cc1`, for which the cytotoxicity call was “inactive”.

As for `COCC(=O)N1CC[C@]2(CC1)CN(Cc1cccc(c1)OC)[C@@H](CO)c1c2c2ccc(cc2n1C)OC`, the cytotoxicity call is “inactive”.

With `O=C(C[C@@H]1C[C@@H]2c3cc(NC(=O)NC4CCCC4)ccc3O[C@@H]2[C@H](CO)O1)NCc1ccc2c(c1)OCO2`, the cytotoxicity call is “inactive”.

With `C[C@@H]1CN([C@@H](C)CO)C(=O)c2c(c3ccccc3n2C)-c2ccccc2CO[C@H]1CN(C)Cc1cccc(F)c1`, the cytotoxicity call was “inactive”.

`C[C@H](CO)N1C[C@H](C)[C@@H](CN(C)Cc2ccc(C(F)(F)F)cc2)Oc2ccc(NC(=O)Nc3ccc4c(c3)OCO4)cc2CC1=O`: the cytotoxicity call was “inactive”.

As for `C[C@@H]1CCCCO[C@@H](CN(C)CC2CCCCC2)[C@@H](C)CN([C@H](C)CO)C(=O)c2cc(NC(=O)Nc3ccc4c(c3)OCO4)ccc2O1`, the cytotoxicity call is “active”.

`Cc1cc2n(n1)CCN(C(=O)[C@H]1CC[C@@H](N)C1)C2`: the cytotoxicity call was “inactive”.

Consider `C[C@@H]1CN([C@@H](C)CO)C(=O)c2cc(NC(=O)Nc3ccc(C(F)(F)F)cc3)ccc2O[C@@H](C)CCCCO[C@H]1CN(C)S(=O)(=O)c1cn(C)cn1`, for which the cytotoxicity call was “inactive”.

With `C=CC1=C(C(=O)O)N2C(=O)C(NC(=O)C(=NO)c3csc(N)n3)C2SC1` (centres undefined), the cytotoxicity call is “inactive”.

`C[C@H](CO)N1C[C@H](C)[C@@H](CN(C)Cc2ccc(Cl)c(Cl)c2)Oc2ccc(NC(=O)Cn3cnnn3)cc2C1=O`: the cytotoxicity call is “inactive”.

For the compound `C[C@@H]1CCCCO[C@@H](CN(C)Cc2ccc(Cl)c(Cl)c2)[C@H](C)CN([C@H](C)CO)C(=O)c2cc(NC(=O)Nc3ccc(F)cc3)ccc2O1`, the cytotoxicity call is “inactive”.

As for `C[C@@H]1CN([C@H](C)CO)C(=O)c2cc(C#Cc3cccnc3)cnc2O[C@@H]1CN(C)Cc1ccc(F)cc1`, the cytotoxicity call was “inactive”.

As to `C[C@@H]1CN([C@@H](C)CO)C(=O)Cc2cc(NC(=O)Nc3ccc(C(F)(F)F)cc3)ccc2O[C@@H]1CN(C)Cc1ccc2c(c1)OCO2`, the cytotoxicity call is “active”.

Regarding `Cc1noc(C)c1S(=O)(=O)Nc1ccc2c(c1)C(=O)N([C@@H](C)CO)C[C@@H](C)[C@@H](CN(C)C(=O)Nc1ccc(F)cc1)OCCCC[C@@H](C)O2`, the cytotoxicity call is “inactive”.

In the case of `C[C@@H]1CCCCO[C@@H](CN(C)Cc2ccc3c(c2)OCO3)[C@@H](C)CN([C@H](C)CO)C(=O)c2cc(NC(=O)Nc3ccc4c(c3)OCO4)ccc2O1`, the cytotoxicity call is “inactive”.

`O=C(C[C@H]1CC[C@H](NS(=O)(=O)c2ccc(F)cc2)[C@@H](CO)O1)NCc1ccc(Cl)c(Cl)c1`: the cytotoxicity call is “inactive”.

Take `C[C@H](CO)N1C[C@H](C)[C@@H](CN(C)Cc2ccc(Oc3ccccc3)cc2)Oc2ccc(NS(=O)(=O)c3ccc(F)cc3)cc2CC1=O`: the cytotoxicity call is “inactive”.

As for `C[C@H]1CN([C@@H](C)CO)C(=O)c2cc(NC(=O)Cc3ccccc3)ccc2O[C@@H]1CN(C)Cc1ccc(Cl)c(Cl)c1`, the cytotoxicity call is “inactive”.

As for `C[C@@H]1CCCCO[C@H](CN(C)Cc2ccc(C(F)(F)F)cc2)[C@@H](C)CN([C@H](C)CO)C(=O)c2cc(NC(=O)c3ccccc3)ccc2O1`, the cytotoxicity call was “inactive”.

`NC(Cc1c[nH]c2ccccc12)C(=O)O` (centres undefined): the cytotoxicity call is “inactive”.

In the case of `C[C@@H]1CN([C@H](C)CO)C(=O)Cc2cc(NC(=O)Cc3ccccc3)ccc2O[C@@H]1CN(C)Cc1ccc(-c2ccccc2)cc1`, the cytotoxicity call is “active”.

Regarding `C[C@@H]1CN([C@H](C)CO)C(=O)CCCn2cc(nn2)CO[C@@H]1CN(C)S(=O)(=O)c1ccc2c(c1)OCCCO2`, the cytotoxicity call was “inactive”.

Regarding `COc1ccc(CN(C)C[C@H]2OCCCC[C@H](C)Oc3ccc(NS(=O)(=O)c4ccc(Cl)cc4)cc3C(=O)N([C@@H](C)CO)C[C@@H]2C)cc1`, the cytotoxicity call is “inactive”.

With `C[C@H](CO)N1C[C@H](C)[C@H](CN(C)S(=O)(=O)c2ccc(Oc3ccccc3)nc2)OCc2cnnn2CCCC1=O`, the cytotoxicity call is “inactive”.

As to `C[C@H](O)C#Cc1ccc2c(c1)O[C@@H](CN(C)C(=O)C1CCCCC1)[C@@H](C)CN([C@@H](C)CO)S2(=O)=O`, the cytotoxicity call was “inactive”.

With `C[C@@H]1CCCCO[C@H](CN(C)CC2CCCCC2)[C@@H](C)CN([C@H](C)CO)C(=O)c2cc(NC(=O)Nc3ccc(F)cc3)ccc2O1`, the cytotoxicity call is “inactive”.

Consider `C[C@@H]1CN([C@@H](C)CO)C(=O)c2cc(-c3cncnc3)cnc2O[C@@H]1CN(C)C(=O)Nc1ccc2c(c1)OCO2`, for which the cytotoxicity call is “inactive”.

In the case of `C[C@H](CO)N1C[C@H](C)[C@H](CN(C)Cc2ccc(C(F)(F)F)cc2)Oc2ccc(NC(=O)C3CCCCC3)cc2CC1=O`, the cytotoxicity call is “inactive”.

As for `CSc1ccc2c(c1)N(CCC1CCCCN1C)c1ccccc1S2.Cl` (centres undefined), the cytotoxicity call is “active”.
